This is part of a sample that, as a whole, favours compounds with a hit. Of some 83,000 tested, about 20% had one in any assay.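 For each line, cells grew in 96-well plates with the test compound present at a single concentration for 48 hours.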 Calls of active or inactive are those of the source. How the source made its calls: active means growth percent below 10; inactive means the rest.
Experiments:
Assay in all cases: NCI-60 one-dose screen, 48 h (100 = growth as untreated, 0 = no growth, -100 = all killed)
Conditions in all cases: 10 µM unless noted
T-47D breast = test system: T-47D breast
BT-549 breast = test system: BT-549 breast
MDA-MB-435 melanoma = test system: MDA-MB-435 melanoma
SW-620 colon = test system: SW-620 colon
MCF7 breast = test system: MCF7 breast
HCT-116 colon = test system: HCT-116 colon
HCC-2998 colon = test system: HCC-2998 colon
KM12 colon = test system: KM12 colon

Measured: growth

COc1c(B(O)O)cc(C)cc1-c1nc2ccc3[nH]ncc3c2c2c1CCCC2
inactive: T-47D breast 78.5% | BT-549 breast 24.2% | MDA-MB-435 melanoma 22.5% | MCF7 breast 54.6% | HCT-116 colon 21.3% | HCC-2998 colon 62.9% | KM12 colon 30.6%
active: SW-620 colon 8.73%

CC1=NN(c2ccc(S(=O)(=O)O)cc2)C(=O)C1N=Nc1ccc(-c2ccc(N=Nc3ccc(OS(=O)(=O)c4ccc(C)cc4)cc3)c(S(=O)(=O)O)c2)cc1 (stereo not given)
inactive: T-47D breast 90.3% | BT-549 breast 68.4% | MDA-MB-435 melanoma 95.1% | SW-620 colon 103% | MCF7 breast 88.7% | HCC-2998 colon 104% | KM12 colon 105%

c1ccc2c(c1)Nc1ccncc1S2
inactive: T-47D breast 95.3% | BT-549 breast 75% | MDA-MB-435 melanoma 121% | SW-620 colon 92.5% | MCF7 breast 100% | HCT-116 colon 82% | KM12 colon 103%

CCCCC[C@H](O)C/C=C1/C(=O)C=C[C@@H]1C/C=C\CCCC(=O)O
inactive: T-47D breast 50.4% | BT-549 breast 54.5% | MDA-MB-435 melanoma 36.9% | SW-620 colon 51.9% | MCF7 breast 19% | HCT-116 colon 44.5% | HCC-2998 colon 76.5% | KM12 colon 50.9%

COc1nc2ccc(C)cc2cc1-c1nc2c(cnn2-c2ccc(Br)cc2)c(=O)[nH]1
inactive: T-47D breast 58.3% | BT-549 breast 91.2% | SW-620 colon 28.6% | MCF7 breast 21.8% | HCT-116 colon 13.7% | HCC-2998 colon 88.4% | KM12 colon 25%
active: MDA-MB-435 melanoma -27.1%

Nc1nc2ccccc2c2c(=O)c3cc(F)ccc3sc12
inactive: T-47D breast 84.3% | BT-549 breast 106% | MDA-MB-435 melanoma 98.6% | SW-620 colon 107% | MCF7 breast 34.4% | HCT-116 colon 99.4% | HCC-2998 colon 96.6% | KM12 colon 99%

COc1cccc(/C=C2\C=C(c3ccccc3)N(Cc3ccccc3)C2=O)c1
inactive: T-47D breast 59.8% | BT-549 breast 69.7% | SW-620 colon 43.5% | MCF7 breast 32.5% | HCT-116 colon 48.3% | HCC-2998 colon 66.6% | KM12 colon 53.4%
active: MDA-MB-435 melanoma -32.3%

COc1cc(C2CC(c3ccc(N(C)C)cc3)=NN2C(C)=O)cc(OC)c1OC (stereo not given)
active: MDA-MB-435 melanoma -65.6%
inactive: T-47D breast 31.7% | BT-549 breast 45.1% | SW-620 colon 10.7% | MCF7 breast 11.5% | HCT-116 colon 20.6% | HCC-2998 colon 24.9% | KM12 colon 10.8%

Cc1ncc(C(=O)Nc2ccc(CN3CCN(C)CC3)c(C(F)(F)F)c2)cc1C#Cc1ccc(N)nc1
inactive: T-47D breast 18.6% | BT-549 breast 15.3% | HCC-2998 colon 25.5%
active: MDA-MB-435 melanoma -59% | SW-620 colon -2.48% | MCF7 breast 4.46% | HCT-116 colon -31.3% | KM12 colon 2.86%

CC(=O)Oc1ccccc1C(=O)N=C1[Se]CCCN1C(=O)c1ccccc1OC(C)=O
active: BT-549 breast -97.2% | MDA-MB-435 melanoma -18.9% | HCT-116 colon -8.29%
inactive: T-47D breast 85.2% | SW-620 colon 88.4% | MCF7 breast 15.7% | HCC-2998 colon 104% | KM12 colon 30.5%

O=C1NC(=O)C(c2ccccc2)(c2ccccc2)N1Cc1cn(-c2c3ccccc3nc3ccccc23)nn1
inactive: T-47D breast 63.6% | BT-549 breast 81.5% | MDA-MB-435 melanoma 94.4% | SW-620 colon 85.6% | MCF7 breast 73.9% | HCT-116 colon 68.1% | HCC-2998 colon 104% | KM12 colon 91.2%

O=C(Nc1ccc(F)cc1F)c1cc(F)ccc1O
inactive: MDA-MB-435 melanoma 14.6% | SW-620 colon 20.8% | HCC-2998 colon 27.9%
active: T-47D breast 6.93% | BT-549 breast 8.69% | MCF7 breast 4.23% | KM12 colon 8.7%

O=C1COCCN1c1ccc(NCc2cn(C(=O)c3ccc(Cl)cc3)c3ccccc23)cc1
inactive: BT-549 breast 41.9% | MDA-MB-435 melanoma 92.6% | SW-620 colon 40.4% | MCF7 breast 10.1% | HCC-2998 colon 91% | KM12 colon 97.1%
active: T-47D breast -12.7% | HCT-116 colon 7.09%

COc1ccc(OC)c(/C=C2\Oc3cc(OCCN4CCC(Cc5ccccc5)CC4)ccc3C2=O)c1
inactive: T-47D breast 63.1% | BT-549 breast 89.8% | MDA-MB-435 melanoma 87.3% | SW-620 colon 74.5% | MCF7 breast 77.3% | HCC-2998 colon 19.7% | KM12 colon 92.9%

O=C(O)C(c1ccccc1)N1C(=O)CSC1=S (stereo not given)
inactive: T-47D breast 97.7% | BT-549 breast 94.2% | MDA-MB-435 melanoma 99.5% | SW-620 colon 103% | MCF7 breast 93.8% | HCT-116 colon 102% | HCC-2998 colon 112% | KM12 colon 102%

COc1cc(/C=C2\C(=O)Nc3ccc(Br)cc32)cc(OC)c1OC
inactive: T-47D breast 53.2% | BT-549 breast 58.3% | MDA-MB-435 melanoma 21.2% | SW-620 colon 36.1% | MCF7 breast 24.2% | HCT-116 colon 37.3% | HCC-2998 colon 67.6% | KM12 colon 47.8%

CCCCn1c(=O)c(-c2cc(-c3ccc(Cl)cc3)nc(-c3ccc(Cl)cc3)c2)cc2ccc(Cl)cc21
inactive: T-47D breast 99.6% | BT-549 breast 105% | MDA-MB-435 melanoma 103% | MCF7 breast 93.1% | HCT-116 colon 105% | HCC-2998 colon 103% | KM12 colon 99.3%

CC1=C([Se]CC(OC(=O)[C@@H](CSSC(C)(C)C)NC(=O)OC(C)(C)C)C(=O)NC(C)(C)C)C(=O)c2ccccc2C1=O (stereo not given in full)
active: T-47D breast -50.3% | BT-549 breast -97.8% | MDA-MB-435 melanoma -91.2% | SW-620 colon -83.3% | MCF7 breast -25.9% | HCC-2998 colon -93.5% | KM12 colon -97.7%

CCN1C(=O)N(CC)C2Nn3c(s/c(=C4\C(=O)N(CC(C)C)c5ccccc54)c3=O)=NC21 (stereo not given)
active: MDA-MB-435 melanoma -45.9%
inactive: T-47D breast 46% | BT-549 breast 52.7% | MCF7 breast 26.1% | HCT-116 colon 14.4% | HCC-2998 colon 76.5% | KM12 colon 31.9%

COc1ccc(C2CC(c3ccc(Nc4ccnc5cc(Cl)ccc45)cc3)=NN2C=O)cc1 (stereo not given)
active: MDA-MB-435 melanoma -3.72%
inactive: T-47D breast 51.1% | BT-549 breast 63.7% | SW-620 colon 70.9% | MCF7 breast 40.3% | HCC-2998 colon 57.8% | KM12 colon 66.2%

C#C[C@]1(O)CC[C@H]2[C@@H]3CC=C4c5sc(Nc6ccccc6)nc5CC[C@]4(C)[C@H]3CC[C@@]21C
active: SW-620 colon 3.04% | MCF7 breast 8.14%
inactive: T-47D breast 28.6% | BT-549 breast 19.9% | MDA-MB-435 melanoma 34.4% | HCC-2998 colon 45.3% | KM12 colon 13.1%

CN1C(=O)CNC(=O)[C@H](NC(=O)c2nc3ccccc3cc2O)CSSC[C@H]1C(=O)NCCCc1nc2ccccc2cc1O
inactive: T-47D breast 78% | BT-549 breast 75.8% | MDA-MB-435 melanoma 44% | SW-620 colon 48.2% | MCF7 breast 55.1% | HCC-2998 colon 74.7% | KM12 colon 27%

O=c1c2cc(F)ccc2sc2c(N3CCNCC3)nc3ccc(F)cc3c12
active: MDA-MB-435 melanoma -94.3% | SW-620 colon -84.4% | MCF7 breast -62.9% | HCC-2998 colon -90.8% | KM12 colon -78.4%
inactive: T-47D breast 22.2% | BT-549 breast 79.8%

C=C1C(=O)O[C@H]2[C@H]1CC/C(COC(=O)NCCOCCOCC(=O)Nc1ccc(OC)c(C(N)=O)c1O)=C\CC[C@@]1(C)O[C@@H]21
inactive: T-47D breast 47.8% | BT-549 breast 68.6% | MDA-MB-435 melanoma 53.7% | SW-620 colon 18.5% | MCF7 breast 32% | HCC-2998 colon 90.4% | KM12 colon 95.2%

Oc1ccc(Cl)cc1Cc1cc(Cl)cc(Cl)c1O
inactive: T-47D breast 40.7% | MDA-MB-435 melanoma 15.4% | SW-620 colon 28% | MCF7 breast 60.1% | HCC-2998 colon 70.6% | KM12 colon 37.6%
active: BT-549 breast -11.4%

Cc1nc(/N=C(\N)NC(=O)Nc2ccccc2Cl)sc1C
active: MDA-MB-435 melanoma -25.6%
inactive: T-47D breast 34.7% | BT-549 breast 69.3% | SW-620 colon 36.3% | MCF7 breast 23.6% | HCC-2998 colon 33.4% | KM12 colon 40.3%

COc1cc(C(=O)/C=C/c2sc(Cl)nc2Cl)cc(OC)c1OC
active: SW-620 colon -61% | MCF7 breast -68.1% | HCC-2998 colon -58.3%
inactive: T-47D breast 28.2% | BT-549 breast 86.2% | MDA-MB-435 melanoma 98.5% | KM12 colon 28.4%

COc1ccc2[nH]c(-c3ccccc3)c(/C=C(\C#N)S(=O)(=O)c3ccccc3)c2c1
active: MDA-MB-435 melanoma 2.24%
inactive: T-47D breast 38.1% | BT-549 breast 64.5% | SW-620 colon 35.6% | MCF7 breast 26.2% | HCC-2998 colon 68.4% | KM12 colon 33.4%

COc1cc(CCC[P+](c2ccccc2)(c2ccccc2)c2ccccc2)c(OC)c2c1OCO2
active: MDA-MB-435 melanoma 3.48% | MCF7 breast 9.9% | KM12 colon 6.93%
inactive: T-47D breast 13.9% | BT-549 breast 15.8% | SW-620 colon 31.1% | HCC-2998 colon 26.7%

CCOC(=O)c1cn2ncnc(Oc3ccc(NC(=O)NCCN(C)C)c(Cl)c3)c2c1C
inactive: T-47D breast 45.8% | BT-549 breast 77.8% | MDA-MB-435 melanoma 46.1% | MCF7 breast 61.6% | HCT-116 colon 36.4% | HCC-2998 colon 80.2% | KM12 colon 93.3%

CCOC(=O)c1c(C)oc2ncnc(N3CCN(C(=O)COc4ccc(C(C)(C)C)cc4)CC3)c12
inactive: T-47D breast 47.7% | BT-549 breast 54.3% | MDA-MB-435 melanoma 99.8% | MCF7 breast 83% | HCT-116 colon 75.2% | HCC-2998 colon 104% | KM12 colon 89.9%

NC1=C(c2nn[nH]n2)C(c2ccccc2Cl)c2ccc3ccccc3c2O1 (stereo not given)
inactive: T-47D breast 69.3% | BT-549 breast 93.1% | SW-620 colon 48.8% | MCF7 breast 41.3% | HCC-2998 colon 98.6% | KM12 colon 60.4%
active: MDA-MB-435 melanoma -10.3%

O=C1CCC(C(=O)NCCNCCNC(=O)C2CCC(=O)N2)N1 (stereo not given)
inactive: T-47D breast 85% | BT-549 breast 81.3% | MDA-MB-435 melanoma 104% | MCF7 breast 98.3% | HCT-116 colon 87.8% | HCC-2998 colon 105% | KM12 colon 102%

COc1ccc(C2NC(=O)C(C#N)c3c2sc2c(F)cccc32)c(OC)c1 (stereo not given)
inactive: T-47D breast 61.7% | BT-549 breast 72.1% | SW-620 colon 32.3% | MCF7 breast 24.5% | HCC-2998 colon 88.3% | KM12 colon 32%
active: MDA-MB-435 melanoma -28.7%
